Data published in PubChem BioAssay (EPA / NIEHS).
Records with an inconclusive call do not appear. Where a structure was tested more than once in an assay, its records may differ in their call. The source made the active and inactive calls. Rule for the calls: active = hit-call score of the fitted dose curve at least 0.9, where 1 is the maximum; inconclusive = response in the unintended direction; inactive = score below 0.9.

Molecular target: human Phosphodiesterase 5 (PDE5), PDE5A (gene 8654) (UniProt O76074)
Experiment: NVS_ENZ_hPDE5: NovaScreen (NVS) Enzymatic Assay for human Phosphodiesterase 5 (PDE5) (AID 2283194)
Protocol: NVS_ENZ_hPDE5 is a biochemical, single-readout assay that uses extracted gene-proteins in a cell-free assay. Measurements were taken 1 hour after chemical dosing in a 384-well plate.NVS_ENZ_hPDE5 is one of one assay component(s) measured or calculated from the NVS_ENZ_hPDE5 assay. It is designed to make measurements of enzyme activity, a form of enzyme reporter, as detected with fluorescence intensity signals by Fluorescence and electrophoretic mobility shift technology.Data from the assay component NVS_ENZ_hPDE5 was analyzed into 1 assay endpoint. This assay endpoint, NVS_ENZ_hPDE5, was analyzed in the positive analysis fitting direction relative to DMSO as the negative control and baseline of activity. Using a type of enzyme reporter, loss-of-signal activity can be used to understand changes in the enzymatic activity as they relate to the gene PDE5A. Furthermore, this assay endpoint can be referred to as a primary readout, because this assay has produced multiple assay endpoints where this one serves a enzymatic activity function. To generalize the intended target to other relatable targets, this assay endpoint is annotated to the esterase intended target family, where the subfamily is phosphodiesterase.
Binding assays used specific radioligands (tritiated, iodinated) with non-radioactive competitive displacement ligands in agonist or antagonist protocols (as indicated) and various reference compounds and inhibitors to titrate specific binding to receptors and transporters. Most enzyme assays (CYPs, kinases, phosphatases, proteases, HDACs) used recombinant protein and specific substrates (fluorescence mostly, some colorimetric and radioactive) and inhibitors, followed by a biochemical separation of substrate and product. All assays for the biochemical HTS were initially run in duplicate at a single concentration (10 uM for CYP450 assays and 25 uM for all others). […] Each assay was run with positive and negative controls, and concurrent controls on every plate. […]

| SMILES | outcome | AC50 |
| --- | --- | --- |
| CCCCCC(C)OC(=O)COc1ccc(Cl)c2cccnc12 (stereo not given) | inactive | – |
| CS(=O)(=O)c1ccc([C@@H](CC2CCCC2)C(=O)Nc2cnccn2)cc1Cl | – | 8.2 µM (active) |
| O=C(c1ccccc1)c1ccccc1 | inactive | – |

Molecular target: human Phosphodiesterase 10 (PDE10), PDE10A (gene 10846) (UniProt Q9Y233)
Sequence (Q9Y233 whole entry, looked up): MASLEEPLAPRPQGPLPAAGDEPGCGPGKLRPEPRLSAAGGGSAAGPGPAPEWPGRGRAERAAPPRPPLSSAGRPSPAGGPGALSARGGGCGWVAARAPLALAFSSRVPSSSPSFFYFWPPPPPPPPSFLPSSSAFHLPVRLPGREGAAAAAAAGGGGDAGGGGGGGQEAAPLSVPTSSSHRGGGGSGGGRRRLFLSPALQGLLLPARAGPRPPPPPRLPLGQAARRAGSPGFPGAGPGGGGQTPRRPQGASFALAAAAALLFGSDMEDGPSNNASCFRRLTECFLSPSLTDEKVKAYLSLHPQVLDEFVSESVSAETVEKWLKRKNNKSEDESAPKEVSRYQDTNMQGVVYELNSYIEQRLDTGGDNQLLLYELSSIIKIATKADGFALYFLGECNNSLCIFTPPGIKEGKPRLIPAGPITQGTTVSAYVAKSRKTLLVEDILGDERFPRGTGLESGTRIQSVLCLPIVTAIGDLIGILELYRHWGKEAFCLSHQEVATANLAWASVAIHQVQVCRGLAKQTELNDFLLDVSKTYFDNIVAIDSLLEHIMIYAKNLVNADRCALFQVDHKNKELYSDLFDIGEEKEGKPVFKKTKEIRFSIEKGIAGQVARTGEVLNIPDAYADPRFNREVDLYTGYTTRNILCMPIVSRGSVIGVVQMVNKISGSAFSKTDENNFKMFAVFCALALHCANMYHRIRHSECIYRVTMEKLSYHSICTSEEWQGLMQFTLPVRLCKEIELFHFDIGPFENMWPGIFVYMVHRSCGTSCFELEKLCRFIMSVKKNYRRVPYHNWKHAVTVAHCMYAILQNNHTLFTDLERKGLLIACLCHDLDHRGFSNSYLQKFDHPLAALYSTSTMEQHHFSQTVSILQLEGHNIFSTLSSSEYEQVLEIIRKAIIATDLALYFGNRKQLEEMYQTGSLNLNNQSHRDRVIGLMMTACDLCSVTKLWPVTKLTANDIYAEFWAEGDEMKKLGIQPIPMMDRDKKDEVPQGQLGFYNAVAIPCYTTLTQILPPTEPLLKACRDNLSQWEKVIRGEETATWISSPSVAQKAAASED
Experiment: NVS_ENZ_hPDE10: NovaScreen (NVS) Enzymatic Assay for human Phosphodiesterase 10 (PDE10) (AID 2283195)
Outline: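 Recombinant human PDE10 with fluorescent substrate, 1 h, product separated by electrophoretic mobility shift. Loss of enzyme activity fitted against DMSO; initial screen 25 uM in duplicate, actives run to 50 uM maximum.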

| SMILES | AC50 | outcome |
| --- | --- | --- |
| CCCCCCCCCCCCOS(=O)(=O)O | 25 µM (active) | – |
| CCCCCCCCC(C)=O | – | inactive |
| O=C(NO)c1ccccc1 | 7.2 µM (active) | inactive |
| O=C1OC2(c3ccccc31)c1cc(I)c(O)c(I)c1Oc1c2cc(I)c(O)c1I | – | inactive |
| CC(=O)CC(C)C | – | inactive |
| CCCCCCCCCCCCCCCCCC[N+](C)(C)Cc1ccccc1 | – | inactive |
| CCOC(OCC)C(=O)c1ccccc1 | – | inactive |
| CCC1CO1 (stereo not given) | 6.67 µM (active) | – |
| O=C(NCc1ncc(C(F)(F)F)cc1Cl)c1c(Cl)cccc1Cl | – | inactive |
| CCc1cccc(CC)c1NC(=O)C(=O)O | – | inactive |
| CCCC=O | – | inactive |
| Clc1ccc(Nc2nnc(Cc3ccncc3)c3ccccc23)cc1 | – | inactive |

Molecular target: human Phosphoinositide 3-kinase alpha (PI3Ka), PIK3CA (gene 5290) (UniProt P42336)
Sequence (P42336 whole entry, looked up): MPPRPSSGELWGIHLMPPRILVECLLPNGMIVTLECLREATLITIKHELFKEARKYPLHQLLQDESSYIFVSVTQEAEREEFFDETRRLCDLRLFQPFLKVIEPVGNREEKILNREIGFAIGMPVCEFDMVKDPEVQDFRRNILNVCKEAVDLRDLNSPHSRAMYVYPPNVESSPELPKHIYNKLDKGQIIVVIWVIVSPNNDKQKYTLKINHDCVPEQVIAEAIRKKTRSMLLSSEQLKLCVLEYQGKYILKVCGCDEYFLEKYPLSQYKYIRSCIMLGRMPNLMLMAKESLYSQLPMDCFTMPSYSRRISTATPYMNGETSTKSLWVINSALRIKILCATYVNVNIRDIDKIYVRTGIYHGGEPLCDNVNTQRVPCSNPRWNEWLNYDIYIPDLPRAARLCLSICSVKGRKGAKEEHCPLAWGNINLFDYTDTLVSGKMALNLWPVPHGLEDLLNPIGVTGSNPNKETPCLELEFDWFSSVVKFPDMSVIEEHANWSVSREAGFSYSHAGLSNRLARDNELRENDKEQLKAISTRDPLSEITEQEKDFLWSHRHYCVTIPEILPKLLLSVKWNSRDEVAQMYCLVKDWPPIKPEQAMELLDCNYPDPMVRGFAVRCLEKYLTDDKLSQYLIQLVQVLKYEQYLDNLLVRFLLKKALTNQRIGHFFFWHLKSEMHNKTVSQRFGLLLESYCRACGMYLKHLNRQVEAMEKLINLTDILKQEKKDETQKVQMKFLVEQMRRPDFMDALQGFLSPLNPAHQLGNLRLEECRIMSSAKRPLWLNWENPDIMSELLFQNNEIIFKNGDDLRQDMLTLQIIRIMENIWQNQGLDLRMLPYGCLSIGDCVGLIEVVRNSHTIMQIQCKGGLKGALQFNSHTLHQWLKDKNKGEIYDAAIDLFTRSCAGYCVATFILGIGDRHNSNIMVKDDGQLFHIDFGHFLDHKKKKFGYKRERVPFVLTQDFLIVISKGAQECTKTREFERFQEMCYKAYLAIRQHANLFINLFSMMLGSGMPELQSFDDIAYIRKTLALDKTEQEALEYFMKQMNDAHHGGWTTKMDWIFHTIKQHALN
Experiment: NVS_ENZ_hPI3Ka: NovaScreen (NVS) Enzymatic Assay for human Phosphoinositide 3-kinase alpha (PI3Ka) (AID 2283196)
Outline: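 Recombinant human PI3Kα with fluorescent substrate, 1 h, product separated by electrophoretic mobility shift; 25 uM duplicate screen, hits (e.g., 30% inhibition) retested singly up to 50 uM; loss of signal vs DMSO.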

| SMILES | outcome | AC50 |
| --- | --- | --- |
| CCCCCCCCCCCCOS(=O)(=O)O | inactive | – |
| O=C(NO)c1ccccc1 | inactive | – |
| C=COC(=O)C(C)(C)CCCCCC | inactive | – |
| CC(C)C=O | inactive | – |
| NC(=NCCCCCCN=C(N)/N=C(\N)Nc1ccc(Cl)cc1)/N=C(\N)Nc1ccc(Cl)cc1 | – | 0.531 µM (active) |
| CCCCCCCCCCCC | inactive | – |
| CCOCCOCC | inactive | – |
| CCN(CC)CC | inactive | – |
| CCCCC(CC)C(=O)OCCOCCOCCOCCOC(=O)C(CC)CCCC (stereo not given) | inactive | – |
